# MEKK2mut PB1 HTS: signal of MEK5 binding to mutant human MEKK2 PB1 domain | bead flow cytometry, Alexa488-MEK5 binding to MEKK2 mutant | percent response, % at 10 µM | 0.35% of 290,000 active | AID 1530; in the data active = percent response above about 24%, passing the limit was not always enough
# PREPL inh: human PREPL enzyme inhibition; 0.68% of 320,000 active; Q4J6C6; recombinant PREPL, fluorescence polarization activity-based probe; inhibition, % at 5.96 µM; in the data active = inhibition above about 43%;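 note: 0% = enzyme with DMSO and 100% = wells lacking enzyme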
# MEKK2wt PB1 HTS: raises or lowers MEK5 binding to wildtype human MEKK2 PB1 domain; Q9Y2U5; bead flow cytometry, Alexa488-MEK5 binding to MEKK2 WT; actives lie on both sides; 1.1% of 290,000 active; binding response (% of control), % at 10 µM; AID 1531; in the data active = binding response below about 67% or above about 130%
# MEKK3 PB1 HTS: MEKK3-MEK5 PB1 interaction, increase or decrease | bead-based flow cytometry, Alexa488-MEK5 binding to MEKK3; actives lie on both sides; 0 = blocked by unlabeled MEK5, 100 = vehicle | binding response (% of control), % at 10 µM | Q99759 | 1.4% of 290,000 active;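 active = binding response more than 3 SD above or below the average of its plate-row segment, actives on both sides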;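 note: Alexa488 bead fluorescence after subtracting the streptavidin-only scavenger bead signal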
# UBC13 inh: blocks human UBC13 polyubiquitin chain formation; P61088; TR-FRET; inhibition, % at 20 µM; 0.47% of 330,000 active; AID 485273; in the data active = inhibition above about 45%, passing the limit was not always enough
# Target sequence (P61088 whole entry, looked up): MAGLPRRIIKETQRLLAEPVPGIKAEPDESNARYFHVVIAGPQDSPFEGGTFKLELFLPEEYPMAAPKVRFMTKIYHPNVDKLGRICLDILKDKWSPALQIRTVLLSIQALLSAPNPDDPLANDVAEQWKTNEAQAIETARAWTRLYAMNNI
# ATG4B inhibitor: ATG4B (human) cysteine protease inhibition | 0.51% of 340,000 active | ATG4B cleavage of LC3-PLA2, NBD-HPC fluorescence, 1 h | inhibition, % at 8.33 µM | AID 504462 | Q9Y4P1; in the data active = inhibition above about 40%
# Target sequence (Q9Y4P1 whole entry, looked up): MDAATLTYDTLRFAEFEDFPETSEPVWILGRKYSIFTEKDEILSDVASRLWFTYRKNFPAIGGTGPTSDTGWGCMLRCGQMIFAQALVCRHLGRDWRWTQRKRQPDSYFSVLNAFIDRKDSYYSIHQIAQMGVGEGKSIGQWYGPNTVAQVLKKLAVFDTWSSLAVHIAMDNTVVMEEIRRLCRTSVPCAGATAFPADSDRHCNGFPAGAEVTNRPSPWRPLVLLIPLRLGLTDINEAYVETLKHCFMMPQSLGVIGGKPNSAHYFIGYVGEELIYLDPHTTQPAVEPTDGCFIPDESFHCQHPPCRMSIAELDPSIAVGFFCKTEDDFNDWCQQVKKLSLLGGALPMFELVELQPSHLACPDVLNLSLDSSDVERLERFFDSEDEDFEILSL
# ATG4B conf: ATG4B (human) inhibition, single-dose confirmed | shares compounds with ATG4B inhibitor | ATG4B protease fluorescent substrate cleavage assay | inhibition, % at 8.33 µM | 92% of 320 active | AID 504757; in the data active = inhibition above about 39%
# PLA2 counter: PLA2 (human) inhibition in ATG4B counter-screen. shares compounds with ATG4B inhibitor. purified PLA2, NBD-C6-HPC fluorescence, 45 min. inhibition, % at 8.33 µM. 66% of 1,600 active. AID 588402; in the data active = inhibition above about 50%
# Numbers without * were called inactive; · = no result given. Most compounds without a hit are left out; they make up all but 3.1% or so of the library.
SMILES,MEKK2mut PB1 HTS,PREPL inh,MEKK2wt PB1 HTS,MEKK3 PB1 HTS,UBC13 inh,ATG4B inhibitor,PLA2 counter,others
Cc1cccn2c(=O)c(/C=C(\C#N)C(=O)NCc3ccco3)c(N3CCCC(C)C3)nc12 (stereo not given),18.0,-3.6,111.0,99.0,5.1,51.3*,67.5*,
COc1ccc2cc(C=NS(=O)(=O)c3ccc(C)cc3)n(C)c2c1,·,8.8,·,·,-24.9,83.0*,74.7*,
CC1=CCC[C@@H]2[C@@](C)(CC/C(C)=C/C(=O)O)[C@H](C)CC[C@@]12C,4.0,5.3,98.0,99.0,0.6,79.4*,80.9*,
O=C(Cn1nnc(-c2ccc(S(=O)(=O)N3CCCC3)cc2)n1)Nc1ccccc1-n1cccc1,-3.0,6.3,92.0,97.0,5.0,54.4*,61.8*,
COC(=O)C1=C(C)N(Cc2ccccc2)C(=NCc2cc(OC)c(OC)c(OC)c2)N[C@H]1c1cccc(F)c1,15.0,19.2,110.0,101.0,30.2,-6.4,·,
NNC(=O)c1cc2c(N3CCC(Cc4ccccc4)CC3)ncnc2s1,-2.0,3.8,102.0,112.0,-4.3,-5.5,·,
COc1ccc(N/C(=C2\CCCC2=O)C2CCCCC2)cc1,4.0,8.2,110.0,110.0,-12.7,55.8*,59.7*,
CN1CCN(C2=C(Cl)C(=O)c3ccccc3C2=O)CC1,·,·,·,·,·,73.3*,-16.3,ATG4B conf=30.2
Cc1nc(S/C(=C\c2ccc(OCc3ccccc3Cl)cc2)C(=O)O)n[nH]1,2.0,9.5,101.0,102.0,-28.8,94.0*,83.2*,
Cc1cc(C)cc(NS(=O)(=O)c2ccc(NC(=O)C3CCCCC3C(=O)O)cc2)c1 (stereo not given),-2.0,4.9,97.0,97.0,-7.5,6.1,·,
Cc1cc(Br)ccc1NC(=O)CN(C)C(=O)CN1C(=O)NC(C)(C2CC2)C1=O (stereo not given),·,0.7,·,·,-4.1,-3.5,·,
O=C(COc1ccccc1Cl)N1CCN(c2ccccn2)CC1,·,17.1,·,·,5.8,91.9*,-4.7,
CCOc1ccc2cc(C3CC(c4ccco4)=NN3S(C)(=O)=O)c(Cl)nc2c1 (stereo not given),1.0,-4.9,91.0,100.0,-8.2,-4.2,·,
Cn1cccc1Cc1nnc(SCC(=O)NCC2CCCO2)n1C (stereo not given),-20.0,1.0,73.0,70.0,8.5,-9.6,·,
COc1cccc(C(=O)NCCNC(=O)c2ccc(C)nc2)c1,0.0,-6.7,95.0,100.0,2.9,4.5,·,
Cc1ccc(S(=O)(=O)/C(C#N)=C/c2c(N3CC(C)OC(C)C3)nc3c(C)cccn3c2=O)cc1 (stereo not given),-2.0,-16.0,88.0,103.0,-7.9,43.7*,51.1*,
Cc1ccc(-n2c(SCc3cn4ccsc4n3)nc3ccccc3c2=O)cc1,3.0,-17.2,101.0,107.0,2.9,74.1*,79.0*,
Cn1cc(CCC(=O)N2CCCC(CCC(=O)NCc3ccc(F)c(F)c3)C2)cn1 (stereo not given),-1.0,-0.2,96.0,102.0,-20.0,41.6*,46.7,
CC(C)c1ccc(NC2CCCN(C(=O)c3ccco3)C2)cc1 (stereo not given),0.0,17.5,98.0,94.0,-6.1,53.7*,52.7*,
CCOc1cc(/C=N/NC(=O)C2CCCC2)ccc1OC(C)C,6.0,9.4,110.0,104.0,-6.0,-1.8,·,
CN(C)/C=C/C(=C\C(=O)C(F)(F)F)Nc1ccc(C(F)(F)F)cc1,-5.0,9.9,102.0,101.0,-6.9,-7.4,·,
Cc1c(C(=O)C(=O)N2CCN(C)CC2)c2ccccc2n1C,1.0,-2.6,113.0,117.0,-19.9,-5.5,·,
Cc1ccc[n+](CC(=O)Nc2cc(C(F)(F)F)ccc2Cl)c1,-4.0,-3.0,95.0,91.0,-4.5,2.8,·,
COC(=O)C(=C/C=C/N1CCOCC1)C(=O)OC,13.0,13.4,104.0,106.0,-9.3,·,·,
CC(=O)Nc1ccc(NC(=O)CSc2ccc(-c3ccc4c(c3)OCO4)nn2)cc1,-3.0,1.2,93.0,97.0,-0.9,9.5,·,
SMILES,MEKK2mut PB1 HTS,PREPL inh,MEKK2wt PB1 HTS,MEKK3 PB1 HTS,UBC13 inh,ATG4B inhibitor,PLA2 counter,others
COc1ccc2sc(N(CCCN(C)C)C(=O)c3ccc(C(=O)c4ccccc4)cc3)nc2c1,·,-19.0,·,·,17.8,15.2,·,
CC(C(=O)Nc1ccccc1)N(c1cccc(Cl)c1)S(C)(=O)=O (stereo not given),1.0,5.9,101.0,100.0,6.2,5.2,·,
CN(Cc1ccccc1)S(=O)(=O)c1ccc(NC(=S)NC(=O)C2CCCC2)cc1,2.0,9.2,100.0,105.0,-5.0,50.4*,43.6,
CC(=O)Nc1cc(C(=O)N2CCc3ccccc3C2)ccc1Sc1ccc(C)cc1,-1.0,9.4,103.0,105.0,3.4,46.1*,52.7*,
Cc1ccc(NC(=S)NNC(=O)CSc2nc3ccccc3c(=O)n2-c2ccc(C)cc2)cc1,-1.0,23.7,96.0,111.0,-16.2,88.0*,92.6*,
Cc1ccc(C(=O)NC(=S)Nc2ccccc2N2CCCC2)cc1[N+](=O)[O-],-3.0,11.8,96.0,98.0,-7.0,42.0*,20.6,
CC1CCCCN1CCCNC(=O)c1ccc(Br)cc1 (stereo not given),2.0,13.7,111.0,101.0,-4.5,-2.4,·,
O=C(CCSCc1cccc(Cl)c1)NCCC1=CCCCC1,0.0,1.9,101.0,113.0,8.5,46.4*,25.0,
O=c1c2cc3c(cc2[nH]c(=S)n1C1CCN(Cc2ccccc2)CC1)OCO3,0.0,4.9,97.0,101.0,0.1,58.9*,62.1*,
O=c1nc(/C=C/c2ccccc2C(F)(F)F)cc(C(F)(F)F)[nH]1,3.0,19.6,103.0,101.0,-4.6,44.7*,59.4*,
O=C(CNC(=O)OCc1ccccc1)Nc1ccc(F)cc1,·,3.5,·,·,5.8,-6.1,·,
CC(C)c1ccc(/C=C/C(=O)N2CCc3ccccc3C2)cc1,-5.0,-25.8,93.0,95.0,6.0,58.6*,62.9*,
O=C(c1nn(Cc2ccccc2)c(=O)c2ccccc12)N1CCN(C/C=C/c2ccccc2)CC1,2.0,-12.4,105.0,102.0,0.4,49.3*,55.1*,
Oc1c(Cl)cc(Cl)cc1C=Nc1ccc2c(c1)OCCO2,-3.0,-1.6,94.0,94.0,-10.5,48.1*,31.7,ATG4B conf=53.6*
CC1CN=C(c2cccn2Cc2ccc(F)cc2Cl)O1 (stereo not given),·,-13.2,·,·,-10.6,42.8*,52.6*,
Cc1ccc(C)c(OCCCNCc2ccccc2)c1,9.0,-41.6,129.0,107.0,10.7,5.4,·,
